Experimental data: the supplement of paper PMC11732987, “Enantioselective OTUD7B fragment discovery through chemoproteomics screening and high-throughput optimisation” (Communications Chemistry, 2025)

Key:
Assay in all cases: log2 ratio of Biotin-Ahx-Ub-VS probe labelling (fragment/DMSO); higher = less target engagement (more negative = stronger competition), active = hit call of the paper (q ≤ 0.05, log2 ratio ≤ -1)
Conditions in all cases: compound concentration: 200 uM; treatment time: 3 h
USP34 = USP34 (UniProt Q70CQ2)
How it was run: (§1)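 Each value is an average log2 ratio of fragment to vehicle, tested by unpaired t-test. The underlying Spectronaut label-free quantities were global-median-normalised, and only proteins with ≥2 unique peptides were included. Triplicate HEK293T lysate samples (495 µg) were exposed to fragment at 200 µM or vehicle for 3 h, then to Biotin-Ahx-Ub-VS at 0.5 µM final for 1 h, before NeutrAvidin enrichment of labelled DUBs, LysC and trypsin digestion, and diaPASEF LC-MS/MS.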

USP36 = target: T1, USP36 (UniProt Q9P275)
T1 sequence (whole entry): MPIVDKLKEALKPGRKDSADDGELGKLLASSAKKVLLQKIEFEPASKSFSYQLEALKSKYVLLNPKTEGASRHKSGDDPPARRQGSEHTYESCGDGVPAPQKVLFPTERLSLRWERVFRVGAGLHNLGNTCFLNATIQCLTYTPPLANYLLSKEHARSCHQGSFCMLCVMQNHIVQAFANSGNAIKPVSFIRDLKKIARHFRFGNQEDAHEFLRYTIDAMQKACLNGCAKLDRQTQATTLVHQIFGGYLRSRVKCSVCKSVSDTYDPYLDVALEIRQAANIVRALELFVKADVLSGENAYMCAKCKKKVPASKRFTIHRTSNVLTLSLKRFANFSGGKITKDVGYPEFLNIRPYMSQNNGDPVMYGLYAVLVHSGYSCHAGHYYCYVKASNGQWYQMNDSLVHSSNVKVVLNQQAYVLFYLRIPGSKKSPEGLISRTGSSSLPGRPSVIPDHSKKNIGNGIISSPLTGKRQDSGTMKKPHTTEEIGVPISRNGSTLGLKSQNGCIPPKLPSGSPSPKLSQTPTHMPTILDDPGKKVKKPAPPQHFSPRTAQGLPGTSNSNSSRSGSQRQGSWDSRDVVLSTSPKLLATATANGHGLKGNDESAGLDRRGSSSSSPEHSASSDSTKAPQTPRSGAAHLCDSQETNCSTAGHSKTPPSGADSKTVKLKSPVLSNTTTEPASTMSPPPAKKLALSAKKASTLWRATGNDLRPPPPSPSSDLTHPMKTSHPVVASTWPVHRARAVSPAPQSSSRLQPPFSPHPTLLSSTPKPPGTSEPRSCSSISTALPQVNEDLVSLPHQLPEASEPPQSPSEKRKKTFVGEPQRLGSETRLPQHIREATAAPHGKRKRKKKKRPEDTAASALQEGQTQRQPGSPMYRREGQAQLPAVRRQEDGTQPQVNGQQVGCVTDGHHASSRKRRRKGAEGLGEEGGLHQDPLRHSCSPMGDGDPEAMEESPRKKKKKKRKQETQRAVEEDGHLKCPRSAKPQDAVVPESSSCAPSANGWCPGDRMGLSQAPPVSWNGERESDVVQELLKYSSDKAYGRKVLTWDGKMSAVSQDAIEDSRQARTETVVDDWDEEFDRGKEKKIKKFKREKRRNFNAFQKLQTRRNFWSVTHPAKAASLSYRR
How it was run: as §1

USP38 = target: T2, USP38 (UniProt Q8NB14)
T2 sequence (whole entry): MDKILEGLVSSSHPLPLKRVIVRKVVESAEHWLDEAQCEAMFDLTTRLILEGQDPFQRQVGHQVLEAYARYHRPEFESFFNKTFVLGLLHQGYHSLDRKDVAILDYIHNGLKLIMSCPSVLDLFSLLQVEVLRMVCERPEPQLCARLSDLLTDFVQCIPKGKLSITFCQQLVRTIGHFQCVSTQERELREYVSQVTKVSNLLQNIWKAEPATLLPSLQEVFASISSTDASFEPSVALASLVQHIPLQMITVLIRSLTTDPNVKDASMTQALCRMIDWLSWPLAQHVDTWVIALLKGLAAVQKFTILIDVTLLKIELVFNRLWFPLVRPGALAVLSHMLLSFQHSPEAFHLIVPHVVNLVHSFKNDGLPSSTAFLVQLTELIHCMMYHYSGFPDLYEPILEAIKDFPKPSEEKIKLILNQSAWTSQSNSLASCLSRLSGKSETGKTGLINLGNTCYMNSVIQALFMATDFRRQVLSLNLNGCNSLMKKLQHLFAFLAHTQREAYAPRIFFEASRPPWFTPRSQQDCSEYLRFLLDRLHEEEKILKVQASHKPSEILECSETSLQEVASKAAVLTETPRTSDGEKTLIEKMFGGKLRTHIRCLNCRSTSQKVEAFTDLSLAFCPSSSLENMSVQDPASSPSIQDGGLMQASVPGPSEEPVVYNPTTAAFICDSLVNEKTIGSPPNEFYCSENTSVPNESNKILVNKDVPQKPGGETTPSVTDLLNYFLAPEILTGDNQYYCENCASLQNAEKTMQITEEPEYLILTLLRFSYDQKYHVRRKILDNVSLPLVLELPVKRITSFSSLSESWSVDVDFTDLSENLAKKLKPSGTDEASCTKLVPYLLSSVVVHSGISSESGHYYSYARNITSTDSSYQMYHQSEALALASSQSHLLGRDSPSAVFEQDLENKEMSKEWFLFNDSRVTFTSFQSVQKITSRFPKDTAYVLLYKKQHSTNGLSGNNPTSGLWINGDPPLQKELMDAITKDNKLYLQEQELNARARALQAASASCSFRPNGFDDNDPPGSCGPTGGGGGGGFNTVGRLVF
How it was run: as §1

USP39 = target: T3, USP39 (UniProt Q53GS9)
T3 sequence (whole entry): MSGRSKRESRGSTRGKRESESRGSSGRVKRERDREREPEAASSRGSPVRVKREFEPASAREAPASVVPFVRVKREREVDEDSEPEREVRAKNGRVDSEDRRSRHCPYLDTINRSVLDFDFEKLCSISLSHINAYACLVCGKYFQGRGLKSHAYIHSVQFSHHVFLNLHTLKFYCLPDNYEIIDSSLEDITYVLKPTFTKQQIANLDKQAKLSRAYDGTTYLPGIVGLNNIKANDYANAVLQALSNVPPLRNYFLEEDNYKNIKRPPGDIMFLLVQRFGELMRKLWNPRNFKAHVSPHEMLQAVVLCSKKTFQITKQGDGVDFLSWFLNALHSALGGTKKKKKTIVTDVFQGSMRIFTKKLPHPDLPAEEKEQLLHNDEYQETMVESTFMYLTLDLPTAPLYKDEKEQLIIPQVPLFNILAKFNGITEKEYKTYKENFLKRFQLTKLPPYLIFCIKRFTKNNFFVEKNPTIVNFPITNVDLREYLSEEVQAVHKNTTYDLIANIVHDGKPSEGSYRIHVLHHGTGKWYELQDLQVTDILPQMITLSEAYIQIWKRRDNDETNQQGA
How it was run: as §1

USP4 = target: T4, USP4 (UniProt Q13107)
T4 sequence (whole entry): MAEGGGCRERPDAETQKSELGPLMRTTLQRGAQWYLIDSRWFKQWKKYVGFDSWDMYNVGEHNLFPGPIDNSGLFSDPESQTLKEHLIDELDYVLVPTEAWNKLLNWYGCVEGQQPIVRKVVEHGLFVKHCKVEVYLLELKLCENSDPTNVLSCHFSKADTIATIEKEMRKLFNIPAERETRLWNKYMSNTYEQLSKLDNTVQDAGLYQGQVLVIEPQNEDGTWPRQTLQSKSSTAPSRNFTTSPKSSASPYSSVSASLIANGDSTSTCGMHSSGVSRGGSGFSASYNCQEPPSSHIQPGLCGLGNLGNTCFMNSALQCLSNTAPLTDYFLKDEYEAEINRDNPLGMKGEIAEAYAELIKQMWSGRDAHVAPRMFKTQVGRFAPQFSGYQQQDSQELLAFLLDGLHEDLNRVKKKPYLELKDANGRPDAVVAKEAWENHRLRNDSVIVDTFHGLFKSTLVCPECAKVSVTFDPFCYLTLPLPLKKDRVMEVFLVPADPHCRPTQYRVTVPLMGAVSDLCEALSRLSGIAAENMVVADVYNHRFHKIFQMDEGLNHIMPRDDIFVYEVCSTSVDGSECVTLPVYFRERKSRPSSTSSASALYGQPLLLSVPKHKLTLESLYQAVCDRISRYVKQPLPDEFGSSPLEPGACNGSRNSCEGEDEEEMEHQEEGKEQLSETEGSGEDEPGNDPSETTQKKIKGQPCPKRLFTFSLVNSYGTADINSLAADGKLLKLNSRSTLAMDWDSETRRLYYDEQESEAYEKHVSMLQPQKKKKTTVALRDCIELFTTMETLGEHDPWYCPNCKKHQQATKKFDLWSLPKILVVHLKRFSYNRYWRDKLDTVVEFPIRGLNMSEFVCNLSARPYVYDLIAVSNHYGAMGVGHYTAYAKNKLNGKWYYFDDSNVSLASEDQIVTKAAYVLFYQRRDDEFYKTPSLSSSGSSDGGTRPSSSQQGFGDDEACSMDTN
How it was run: as §1

Measured: log2 ratio of Biotin-Ahx-Ub-VS probe labelling

USP34, sequence (Q70CQ2 whole entry, the tested form may be a part): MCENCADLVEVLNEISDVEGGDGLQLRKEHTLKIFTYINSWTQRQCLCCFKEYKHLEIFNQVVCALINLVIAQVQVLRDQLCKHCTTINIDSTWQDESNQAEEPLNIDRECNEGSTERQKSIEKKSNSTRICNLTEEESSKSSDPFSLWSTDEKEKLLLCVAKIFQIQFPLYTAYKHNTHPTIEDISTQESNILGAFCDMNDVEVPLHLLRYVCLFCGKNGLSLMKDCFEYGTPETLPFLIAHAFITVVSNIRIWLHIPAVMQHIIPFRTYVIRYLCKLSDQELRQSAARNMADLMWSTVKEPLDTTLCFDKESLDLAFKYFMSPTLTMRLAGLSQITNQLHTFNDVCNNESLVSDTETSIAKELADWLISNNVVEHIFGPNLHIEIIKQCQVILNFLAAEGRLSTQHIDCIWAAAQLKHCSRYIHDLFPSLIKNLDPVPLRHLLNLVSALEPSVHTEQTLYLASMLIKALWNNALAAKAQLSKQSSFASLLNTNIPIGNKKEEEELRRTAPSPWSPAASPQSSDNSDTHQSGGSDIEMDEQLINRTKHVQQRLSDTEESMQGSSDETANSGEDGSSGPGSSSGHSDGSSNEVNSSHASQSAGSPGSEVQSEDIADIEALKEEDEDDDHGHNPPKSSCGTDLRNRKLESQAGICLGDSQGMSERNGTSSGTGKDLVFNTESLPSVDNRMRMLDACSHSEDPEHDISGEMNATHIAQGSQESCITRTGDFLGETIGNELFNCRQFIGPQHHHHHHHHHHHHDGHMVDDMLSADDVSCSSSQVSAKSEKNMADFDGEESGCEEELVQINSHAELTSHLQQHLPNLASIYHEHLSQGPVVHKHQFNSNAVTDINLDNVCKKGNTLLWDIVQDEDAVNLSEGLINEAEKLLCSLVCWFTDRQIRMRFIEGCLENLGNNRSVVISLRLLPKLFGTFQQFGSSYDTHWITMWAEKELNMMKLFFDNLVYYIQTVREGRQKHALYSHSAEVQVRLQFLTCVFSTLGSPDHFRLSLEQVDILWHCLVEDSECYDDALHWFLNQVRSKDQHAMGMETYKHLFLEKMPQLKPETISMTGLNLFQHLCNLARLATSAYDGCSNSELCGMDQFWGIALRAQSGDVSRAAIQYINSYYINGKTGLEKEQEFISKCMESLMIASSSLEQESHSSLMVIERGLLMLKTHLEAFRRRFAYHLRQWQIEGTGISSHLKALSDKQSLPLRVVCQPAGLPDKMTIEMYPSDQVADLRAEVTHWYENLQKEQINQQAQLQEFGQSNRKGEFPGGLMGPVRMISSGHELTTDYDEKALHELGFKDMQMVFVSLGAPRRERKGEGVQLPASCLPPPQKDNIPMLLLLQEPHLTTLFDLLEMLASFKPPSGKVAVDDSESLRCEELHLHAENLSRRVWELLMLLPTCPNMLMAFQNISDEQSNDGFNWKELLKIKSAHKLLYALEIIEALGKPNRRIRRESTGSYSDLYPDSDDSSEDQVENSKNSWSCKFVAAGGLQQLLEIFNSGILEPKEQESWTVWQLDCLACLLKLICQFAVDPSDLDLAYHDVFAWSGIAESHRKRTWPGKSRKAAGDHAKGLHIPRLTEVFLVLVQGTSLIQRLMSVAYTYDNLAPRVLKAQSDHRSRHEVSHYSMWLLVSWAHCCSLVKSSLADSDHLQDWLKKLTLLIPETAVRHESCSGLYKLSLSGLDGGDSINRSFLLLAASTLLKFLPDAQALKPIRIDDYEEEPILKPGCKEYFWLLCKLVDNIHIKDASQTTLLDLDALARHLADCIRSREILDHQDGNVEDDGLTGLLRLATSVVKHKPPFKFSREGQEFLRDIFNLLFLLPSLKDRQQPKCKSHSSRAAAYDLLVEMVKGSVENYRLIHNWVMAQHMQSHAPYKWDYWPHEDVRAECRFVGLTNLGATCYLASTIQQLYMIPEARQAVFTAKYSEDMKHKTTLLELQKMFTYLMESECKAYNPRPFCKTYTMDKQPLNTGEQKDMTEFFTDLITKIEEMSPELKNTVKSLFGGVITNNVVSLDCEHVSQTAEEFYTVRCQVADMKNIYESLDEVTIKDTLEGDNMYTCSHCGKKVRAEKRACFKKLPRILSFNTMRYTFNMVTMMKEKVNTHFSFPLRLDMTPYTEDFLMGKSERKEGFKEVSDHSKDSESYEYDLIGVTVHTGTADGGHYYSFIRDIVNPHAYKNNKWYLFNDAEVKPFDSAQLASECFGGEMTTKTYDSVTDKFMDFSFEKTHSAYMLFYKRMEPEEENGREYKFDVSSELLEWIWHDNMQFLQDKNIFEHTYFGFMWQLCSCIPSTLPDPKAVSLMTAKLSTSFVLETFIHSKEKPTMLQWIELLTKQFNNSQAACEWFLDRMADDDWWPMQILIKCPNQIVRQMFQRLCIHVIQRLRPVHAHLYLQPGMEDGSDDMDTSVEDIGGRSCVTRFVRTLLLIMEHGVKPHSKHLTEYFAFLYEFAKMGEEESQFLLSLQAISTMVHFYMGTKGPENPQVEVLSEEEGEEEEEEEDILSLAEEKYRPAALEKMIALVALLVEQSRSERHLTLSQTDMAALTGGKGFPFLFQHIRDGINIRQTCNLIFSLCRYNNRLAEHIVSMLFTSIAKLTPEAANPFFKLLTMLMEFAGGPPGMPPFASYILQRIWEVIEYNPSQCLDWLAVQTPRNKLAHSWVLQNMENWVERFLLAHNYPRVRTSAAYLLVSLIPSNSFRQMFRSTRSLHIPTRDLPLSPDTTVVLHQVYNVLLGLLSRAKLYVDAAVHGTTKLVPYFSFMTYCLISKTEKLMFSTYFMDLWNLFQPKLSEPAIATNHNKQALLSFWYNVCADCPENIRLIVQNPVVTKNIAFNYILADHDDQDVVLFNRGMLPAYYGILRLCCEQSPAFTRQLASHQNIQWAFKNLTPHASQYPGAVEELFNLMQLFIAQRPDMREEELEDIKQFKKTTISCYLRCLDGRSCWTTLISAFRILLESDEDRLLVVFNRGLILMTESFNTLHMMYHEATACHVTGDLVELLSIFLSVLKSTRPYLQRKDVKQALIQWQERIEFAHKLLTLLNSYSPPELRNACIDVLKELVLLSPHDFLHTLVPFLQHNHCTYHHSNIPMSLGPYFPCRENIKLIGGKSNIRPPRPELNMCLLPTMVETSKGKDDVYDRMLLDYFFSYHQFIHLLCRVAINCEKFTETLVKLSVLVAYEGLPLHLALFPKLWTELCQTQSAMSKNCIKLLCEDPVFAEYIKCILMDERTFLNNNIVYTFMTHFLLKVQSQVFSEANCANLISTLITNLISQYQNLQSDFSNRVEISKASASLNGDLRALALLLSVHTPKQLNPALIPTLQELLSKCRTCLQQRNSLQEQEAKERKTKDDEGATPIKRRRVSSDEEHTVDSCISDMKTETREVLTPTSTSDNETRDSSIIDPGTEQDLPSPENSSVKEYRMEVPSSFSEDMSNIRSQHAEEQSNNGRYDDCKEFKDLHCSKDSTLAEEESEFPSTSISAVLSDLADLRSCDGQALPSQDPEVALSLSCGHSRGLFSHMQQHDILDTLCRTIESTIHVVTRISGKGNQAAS

O=C(CCl)N1CCC(S(=O)(=O)c2ccc(F)cc2)CC1
inactive: USP34 -0.128 | USP36 -0.00998 | USP38 -0.00588 | USP39 0.031 | USP4 -0.218
